Source: the supplement of paper PMC7695840
Counter-ions that a name gives are not always drawn.

Key:
[1] = system: Staphylococcus aureus MW2 delta-mecA (mecA-); assay: normalized GFP fluorescence (growth of mecA- strain) (fraction of control range); higher = more growth of mecA- strain; conditions: compound concentration: 150 uM; cefoxitin: subinhibitory; fluorescent label: GFP
Outline: (§1)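 Single-replicate 1536-well plates carried 150 μM compound (1.5% DMSO), onto which 5 µL/well of a 1:1 mix of pre-induced S. aureus MW2 cells was dispensed: gene-carrying cells tagged with DsRed and deletion cells tagged with GFP, in LB with a subinhibitory antibiotic dose set daily. Incubation ran 20 h at 37 °C, 90% humidity, unshaken, followed by DsRed (540/590) and GFP (485/520) reads. Per-plate scaling of each channel used single-strain control medians, and plates with high untreated ratios and rows with DsRed/GFP >10 were excluded.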

[2] = system: Staphylococcus aureus MW2 (mecA+); assay: normalized DsRed fluorescence (growth of mecA+ strain) (fraction of control range); higher = more growth of mecA+ strain; conditions: compound concentration: 150 uM; cefoxitin: subinhibitory; fluorescent label: DsRed
Outline: as §1

CCN(C(C)=O)c1cccc(-c2ccnc3c(C#N)cnn23)c1
normalized GFP fluorescence [1]: 0.782
normalized DsRed fluorescence [2]: 0.598

CN1C(=O)C(O)N=C(c2ccccc2)c2cc(Cl)ccc21 (stereo unspecified)
normalized GFP fluorescence [1]: 0.205
normalized DsRed fluorescence [2]: 0.691

O=C(O)CCCc1ccc(N(CCCl)CCCl)cc1
normalized GFP fluorescence [1]: 0.418
normalized DsRed fluorescence [2]: 1.38

Oc1ccc2c3c1O[C@H]1[C@@H](O)CC[C@@]4(O)[C@@H](C2)N(CC2CCC2)CC[C@]314
normalized GFP fluorescence [1]: 0.717
normalized DsRed fluorescence [2]: 0.715

CCC(=O)O[C@H]1CC[C@H]2[C@@H]3CCC4=CC(=O)CC[C@]4(C)[C@H]3CC[C@]12C
normalized GFP fluorescence [1]: 0.154
normalized DsRed fluorescence [2]: 0.364

Cc1ccc(-c2nc3ccc(C)cn3c2CC(=O)N(C)C)cc1
normalized GFP fluorescence [1]: 0.38
normalized DsRed fluorescence [2]: 0.527

CC(Cc1ccc(O)cc1)NCC(O)c1cc(O)cc(O)c1 (stereo unspecified)
normalized GFP fluorescence [1]: 0.322
normalized DsRed fluorescence [2]: 0.737

C[C@]12CC[C@H]3[C@@H](CCC4=CC(=O)CC[C@@]43C)[C@@H]1CC[C@@H]2O
normalized GFP fluorescence [1]: 0.501
normalized DsRed fluorescence [2]: 0.506

CCC1(c2ccc(N)cc2)CCC(=O)NC1=O (stereo unspecified)
normalized GFP fluorescence [1]: 0.425
normalized DsRed fluorescence [2]: 0.946

CC(C)N(CCC(C(N)=O)(c1ccccc1)c1ccccn1)C(C)C (stereo unspecified)
normalized GFP fluorescence [1]: 0.541
normalized DsRed fluorescence [2]: 0.697

CO[C@]12C[C@@H](COC(=O)c3cncc(Br)c3)CN(C)[C@@H]1Cc1cn(C)c3cccc2c13
normalized GFP fluorescence [1]: 0.411
normalized DsRed fluorescence [2]: 0.751

COc1cc2c(c(OC)c1OC)-c1ccc(OC)c(=O)cc1[C@@H](NC(C)=O)CC2
normalized GFP fluorescence [1]: 0.0184
normalized DsRed fluorescence [2]: 0.897

COC(=O)C(c1ccccc1)C1CCCCN1 (stereo unspecified)
normalized GFP fluorescence [1]: 0.277
normalized DsRed fluorescence [2]: 0.737

NC(=O)C[S@@+]([O-])C(c1ccccc1)c1ccccc1
normalized GFP fluorescence [1]: 0.234
normalized DsRed fluorescence [2]: 1.11

NCC(CC(=O)O)c1ccc(Cl)cc1 (stereo unspecified)
normalized GFP fluorescence [1]: 0.683
normalized DsRed fluorescence [2]: 0.941

C#C[C@]1(O)CC[C@H]2[C@@H]3CCC4=CC(=O)CC[C@]4(C)[C@H]3CC[C@@]21C
normalized GFP fluorescence [1]: 0.473
normalized DsRed fluorescence [2]: 0.916

CC(C)C[C@H]1C(=O)N2CCC[C@H]2[C@]2(O)O[C@](NC(=O)[C@@H]3C=C4c5cccc6[nH]c(Br)c(c56)C[C@H]4N(C)C3)(C(C)C)C(=O)N12
normalized GFP fluorescence [1]: 0.246
normalized DsRed fluorescence [2]: 1.03

NC(=O)C[S+]([O-])C(c1ccccc1)c1ccccc1 (stereo unspecified)
normalized GFP fluorescence [1]: 0.716
normalized DsRed fluorescence [2]: 0.558

O=C1CC[C@@]2(O)[C@H]3Cc4ccc(O)c5c4[C@@]2(CCN3CC2CC2)[C@H]1O5
normalized GFP fluorescence [1]: 0.283
normalized DsRed fluorescence [2]: 0.86

NCCCNCCSP(=O)(O)O
normalized GFP fluorescence [1]: 0.429
normalized DsRed fluorescence [2]: 0.76

C[C@@H]1O[C@@H](O[C@@H]2C=C3CC[C@@H]4[C@H](CC[C@]5(C)[C@@H](c6ccc(=O)oc6)CC[C@]45O)[C@@]3(C)CC2)[C@H](O)[C@H](O)[C@H]1O
normalized GFP fluorescence [1]: 0.198
normalized DsRed fluorescence [2]: 0.926

CNc1ccc(C(=O)CC(O)CCC(C)C2OC(=O)CC(O)CC(=O)CC(O)CC(O)CC(O)CC(O)CC3(O)CC(O)C(C(=O)OC)C(CC(O[C@@H]4O[C@H](C)[C@@H](O)[C@H](N)[C@@H]4O)/C=C/C=C/C=C/C=C/C=C/C=C/C=C/C2C)O3)cc1.COC(=O)C1C(O)CC2(O)CC(O)CC(O)CC(O)CC(O)CC(=O)CC(O)CC(=O)OC(C(C)CCC(O)CC(=O)c3ccc(N)cc3)C(C)/C=C/C=C/C=C/C=C/C=C/C=C/C=C/C(O[C@@H]3O[C@H](C)[C@@H](O)[C@H](N)[C@@H]3O)CC1O2 (stereo partly specified)
normalized GFP fluorescence [1]: 0.675
normalized DsRed fluorescence [2]: 0.626

Oc1cccc2cccnc12
normalized GFP fluorescence [1]: 0.00976
normalized DsRed fluorescence [2]: 0.0478

CC(C)N(CCNC(=O)CN1CCCC1=O)C(C)C [Pramiracetam]
normalized GFP fluorescence [1]: 0.568
normalized DsRed fluorescence [2]: 0.402

CNC(C)[C@H](O)c1ccccc1 (stereo partly specified)
normalized GFP fluorescence [1]: 0.353
normalized DsRed fluorescence [2]: 0.809

CC(=O)O[C@H]1C[C@@H]2CC[C@@H]3[C@H](CC[C@@]4(C)[C@H]3C[C@H]([N+]3(C)CCCCC3)[C@@H]4OC(C)=O)[C@@]2(C)C[C@@H]1[N+]1(C)CCCCC1 [Pancuronium (Pavulon)]
normalized GFP fluorescence [1]: 0.324
normalized DsRed fluorescence [2]: 0.578

N[C@@H]1C[C@H]1c1ccccc1.N[C@H]1C[C@@H]1c1ccccc1
normalized GFP fluorescence [1]: 0.546
normalized DsRed fluorescence [2]: 0.701

O=c1n(Cl)c(=O)n(Cl)c(=O)n1Cl
normalized GFP fluorescence [1]: 0.337
normalized DsRed fluorescence [2]: 0.35

O=C(O[C@H]1C[C@H]2CC[C@@H](C1)[N+]21CCCC1)C(O)(c1ccccc1)c1ccccc1 [Trospium chloride (Sanctura)]
normalized GFP fluorescence [1]: 0.723
normalized DsRed fluorescence [2]: 0.453

CCCC(C)C1(CC)C(=O)NC(=S)NC1=O (stereo unspecified)
normalized GFP fluorescence [1]: 0.288
normalized DsRed fluorescence [2]: 0.518

CC(O)(CS(=O)(=O)c1ccc(F)cc1)C(=O)Nc1ccc(C#N)c(C(F)(F)F)c1 (stereo unspecified) [Bicalutamide (Casodex)]
normalized GFP fluorescence [1]: 0.0167
normalized DsRed fluorescence [2]: 0.707

O=C1CN=C(c2ccccc2Cl)c2cc([N+](=O)[O-])ccc2N1
normalized GFP fluorescence [1]: 0.145
normalized DsRed fluorescence [2]: 1.02

C[C@H]1CNCCc2ccc(Cl)cc21 [Lorcaserin HCl]
normalized GFP fluorescence [1]: 0.467
normalized DsRed fluorescence [2]: 0.636
